Measured values reported in PubChem BioAssay AID1851 (National Center for Advancing Translational Sciences (NCATS), 2009).
About 5,700 (36%) of roughly 16,000 compounds were called active. Not shown: some 24% with an inconclusive outcome. The call rests on the fitted dose curve; in most records, active means well fitted curve in the direction sought with a large enough effect; inconclusive means small, poorly fitted or top-dose-only effect, or effect the other way; inactive means no such curve, though single readings can be large or run the other way. Some of the results follow.
On the % scale 0 is the no-effect control and ±100 the full control effect.

The molecules below were run against Cytochrome P450 1A2 (Homo sapiens) (UniProt P05177) (assay: Cytochrome panel assay with activity outcomes). Settings: recombinant CYP, pro-luciferin dealkylation, luminescence, p450-cyp1a2; series mostly up to 57.1 µM.
Cytochrome P450 1A2 (Homo sapiens), sequence (P05177 whole entry, looked up): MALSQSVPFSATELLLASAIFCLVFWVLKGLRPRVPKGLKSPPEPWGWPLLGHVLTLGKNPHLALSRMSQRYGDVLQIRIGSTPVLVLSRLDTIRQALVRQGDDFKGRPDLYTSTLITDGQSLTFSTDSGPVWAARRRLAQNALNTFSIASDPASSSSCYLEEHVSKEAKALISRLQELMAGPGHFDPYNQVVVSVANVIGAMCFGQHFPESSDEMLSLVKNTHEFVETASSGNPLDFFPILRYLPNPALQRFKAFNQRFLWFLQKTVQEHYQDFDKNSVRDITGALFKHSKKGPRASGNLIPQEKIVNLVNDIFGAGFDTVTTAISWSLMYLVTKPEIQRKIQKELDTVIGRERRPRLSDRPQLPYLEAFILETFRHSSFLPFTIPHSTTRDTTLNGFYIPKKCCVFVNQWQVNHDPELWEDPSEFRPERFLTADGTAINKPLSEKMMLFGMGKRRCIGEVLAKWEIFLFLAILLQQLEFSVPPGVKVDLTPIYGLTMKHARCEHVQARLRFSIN
With `COc1ccc(C(=O)N2CCC[C@@]3(CCN(C(=O)Nc4cccc(C#N)c4)C3)C2)cc1` the AC50 was “inactive”. `C[N+](C)(C)CCCCCC[N+](C)(C)C` was tested, and the AC50 was “inactive”. With `COC(=O)c1nn(-c2ccccc2)c(=O)cc1Oc1ccccc1` the AC50 was 20 µM (active). For `CN1CCN(c2ccnc(-c3cccc(NS(C)(=O)=O)c3)n2)CC1`, the AC50 was 12.6 µM (active). With `CC(=O)c1c(O)cc(=O)n(-c2ccccc2)c1-c1cccc2ccccc12` the AC50 was “inactive”. For `O=S(=O)(c1ccccc1)N1CCC2(CCN(Cc3nccs3)CC2)CC1`, the AC50 was “inactive”. For `NCCn1c(=O)c(CCc2ccccc2)nc2cncnc21`, the AC50 was 12.6 µM (active). With `COc1ccc(/C=C2\SC(=O)N(CCNC(=O)C3CC(=O)N(c4ccccc4)C3)C2=O)cc1` (configuration not stated) the AC50 was “inactive”. `CC1(C)Cc2ccccc2C(N/N=C/c2cccc(F)c2)=N1` was tested, and the AC50 was 11.2 µM (active). `Cc1cccc(N/C(N)=N/c2nc(C)cc(C)n2)c1` was tested, and the AC50 was 12.6 µM (active). For `CC(=O)/C=C/c1ccc2ccccc2n1`, the AC50 was 2.51 µM (active). For `O=C(O)c1ccc([N+](=O)[O-])c(P(=O)(O)O)c1`, the activity, negative = inhibition was -9.8% [at 11.4 µM] (inactive). In the case of `COCC(=O)N1CCC2(CCCN(C(=O)Nc3cccc(C#N)c3)C2)CC1`, the AC50 is reported as “inactive”. With `COCC(=O)N1CCC2(CCCN(C(=O)Nc3ccccc3)C2)CC1` the AC50 was “inactive”. `Cc1cc(C)c2cc(CN(Cc3nnnn3Cc3ccc(F)cc3)C3CCCC3)c(=O)[nH]c2c1` was tested, and the AC50 was 14.1 µM (active). In the case of `COc1ccccc1CN1CC[C@@]2(CCCN(C(=O)c3c(C)noc3C)C2)C1`, the AC50 is reported as “inactive”. With `CCn1c(C)c(C)c2cc(C(=O)Nc3cccc(Cl)c3)ccc21` the AC50 was 3.16 µM (active). `CN(C)c1ccc(/C=C2/C(=O)Nc3ccccc32)cc1` was tested, and the AC50 was 0.1 µM (active). For `O=C(O)[C@@H](Cc1c[nH]c2ccccc12)C(=O)NO`, the activity, negative = inhibition was -20.4% [at 11.4 µM] (inactive). For `COc1ccc(S(=O)(=O)N(CC(=O)NCC2CCCO2)c2ccc(F)cc2)cc1OC` (configuration not stated), the AC50 was “inactive”. In the case of `Cc1cc(-c2cc(-c3ccc(Cl)cc3)nc(N)c2C#N)co1`, the AC50 is reported as 8.91 µM (active). `N#C/C(=C\c1cn[nH]c1-c1ccccc1)C(=O)NC1CCCCCC1` was tested, and the AC50 was 11.2 µM (active). With `Cc1ccc(NC(=S)Nc2nc(CC(=O)Nc3ccccc3)cs2)cc1` the AC50 was 2.24 µM (active). With `Cc1cccc(N(CC(=O)NCCSCc2ccco2)S(=O)(=O)c2ccccc2)c1` the AC50 was “inactive”. For `Cc1cccc(CNc2nc(-c3cccnc3)nc3ccccc23)c1`, the AC50 was 0.631 µM (active). For `NC(=O)c1nnn(Cc2cc(Cl)c(C(=O)c3ccc(Cl)cc3)c(Cl)c2)c1N`, the activity, negative = inhibition was -2.19% [at 2.29 µM] (inactive). For `N[C@@H](C(=O)O)c1ccc(C(=O)O)c(C(=O)O)c1`, the AC50 was “inactive”. In the case of `CNc1ncnc2c1ncn2[C@@H]1O[C@@H](CO)[C@H](O)[C@@H]1O`, the AC50 is reported as “inactive”. `CCN(CC)Cc1nc2c(c(=O)[nH]1)C1(CCCC1)Cc1ccccc1-2` was tested, and the AC50 was 5.01 µM (active). For `CCn1c(SCC(=O)OC)nnc1C1CCCCC1`, the AC50 was “inactive”. For `CCOC(=O)c1nnn(-c2nonc2N)c1-c1ccc(C)cc1`, the AC50 was 0.891 µM (active). `CN1[C@@H]2CC[C@H]1CC(OC(c1ccccc1)c1ccccc1)C2` (some centres not stated) was tested, and the AC50 was “inactive”. `O=S(=O)(O)CCCc1cccc2ccccc12` was tested, and the activity, negative = inhibition was -16.7% [at 2.29 µM] (inactive). For `Cn1cc(C(=O)c2cccc(Cl)c2Cl)cc1C(=O)O`, the AC50 was “inactive”. In the case of `COc1ccccc1CCn1c(=O)c(-c2ccc(F)c(F)c2)nc2cncnc21`, the AC50 is reported as 2 µM (active). For `S=C(S)O[C@@H]1C[C@@H]2C[C@H]1[C@@H]1CCC[C@H]21`, the AC50 was “inactive”. In the case of `O=S(=O)(c1ccccc1)N1CCC2(CCCN(Cc3nccs3)C2)CC1`, the AC50 is reported as “inactive”. In the case of `O[C@H](C[C@@H]1CCCCN1)c1ccc2c(c1)oc1ccccc12`, the activity, negative = inhibition is reported as -10.4% [at 2.29 µM] (inactive). For `CN(C)c1ccc(-c2nc(NCc3cccnc3)c3ccccc3n2)cc1`, the AC50 was 1.58 µM (active). With `COc1ccccc1CN1CCCC2(CCNCC2)C1` the AC50 was “inactive”. For `CCCCOC(=O)Nc1ccccc1C(=O)OC`, the AC50 was 2 µM (active). With `COCCn1c(=O)cnc2cnc(Oc3ccc(OC)cc3)nc21` the AC50 was 5.01 µM (active). `CCCCNc1nc(SC)nc2nc[nH]c12` was tested, and the AC50 was 0.316 µM (active). In the case of `Nc1c(-c2cccs2)cnn1-c1nc(-c2ccc(F)cc2)cs1`, the AC50 is reported as 0.447 µM (active). For `Cc1ccccc1CNc1ncnc2c1ncn2[C@@H]1O[C@@H](CO)[C@H](O)[C@@H]1O`, the AC50 was “inactive”. In the case of `C[N+]1(C)CCC[C@@H](OC(=O)C(O)(c2ccccc2)c2ccccc2)C1`, the AC50 is reported as “inactive”. With `CN(C)CC/C=C1\c2ccccc2COc2ccccc21` the AC50 was 15.8 µM (active). With `O=c1nc(N2CCOCC2)ccn1-c1nc(-c2ccccc2)oc1-c1ccccc1` the AC50 was “inactive”. In the case of `O=C(c1csnn1)N1CCC2(CC1)CCN(c1ncccn1)CC2`, the AC50 is reported as “inactive”. With `Cc1cccc(CN2CCN(CC(=O)O)C2=O)c1` the AC50 was “inactive”. `N#CCCn1c(=O)cnc2cnc(N3CCOCC3)nc21` was tested, and the AC50 was 10 µM (active). In the case of `CN(C)CCNC(=O)C1CCCNC1=O` (configuration not stated), the AC50 is reported as “inactive”. `CC(C)CC(=O)Nc1ccc2c(c1)oc1ccccc12` was tested, and the AC50 was 0.794 µM (active). With `CCOC(=O)c1cnc(SCCc2ccccc2)nc1N` the AC50 was 25.1 µM (active). `COc1ccc2[nH]cc(CCNc3ccnc(-c4ccoc4)n3)c2c1` was tested, and the AC50 was 0.501 µM (active). In the case of `COc1ccc2c(c1)CCC1C2CC[C@]2(C)[C@H](NCCCCCCN3C(=O)C=CC3=O)CC[C@@H]12` (some centres not stated), the AC50 is reported as “inactive”. With `CCOC(=O)CCCc1c[nH]c2ccccc12` the AC50 was 2.51 µM (active). For `COc1cc(CC(=O)O)ccc1O`, the AC50 was “inactive”. `O=C(Nc1cccc(OC(=O)c2cccnc2)c1)c1cccnc1` was tested, and the AC50 was 7.08 µM (active). For `COC(=O)[C@H](Cc1ccccc1)NC(=O)N1CCN(Cc2ccccc2)CC1`, the AC50 was “inactive”. In the case of `CCn1c(/C=C2/C(=O)N(C)c3ccccc32)nc2ccccc2c1=O`, the AC50 is reported as 1 µM (active). For `Cc1cc(C)n(-c2ccc(F)cc2)c(=O)c1C(=O)O`, the AC50 was “inactive”. With `Nc1ccccc1Oc1ncc(C(F)(F)F)cc1Cl` the AC50 was 2.82 µM (active). With `COC(=O)[C@@H]1C[C@H]1[C@@H](NC(=O)c1cc(C)on1)c1ccccc1` the AC50 was 20 µM (active). `c1cncc(CNc2ccnc(-c3ccc4c(c3)OCO4)n2)c1` was tested, and the AC50 was 0.126 µM (active). For `N=C(N)SCc1nc(-c2ccc(Cl)cc2)no1`, the AC50 was 1.26 µM (active). In the case of `CC(C)(Oc1ccc(CCNC(=O)c2ccc(Cl)cc2)cc1)C(=O)O`, the AC50 is reported as “inactive”. For `COCCNC(=O)C1CC(c2cccc(OC)c2)=NO1` (configuration not stated), the AC50 was “inactive”. In the case of `Cc1ccc2nc(-c3cccnc3)oc2c1`, the AC50 is reported as 5.01 µM (active). In the case of `COC(=O)[C@@H]1[C@@H]2C[C@H]3c4[nH]c5ccccc5c4CCN3C[C@@H]2CC[C@@H]1OS(=O)(=O)O`, the activity, negative = inhibition is reported as -10.3% [at 2.29 µM] (inactive). `COc1ccc(CNc2ccnc(-c3ccc4c(c3)OCO4)n2)c(OC)c1` was tested, and the AC50 was 1.26 µM (active). For `CSC1=N/C(=C\c2ccc(C)cc2)C(=O)S1`, the AC50 was 2.82 µM (active). In the case of `CCn1c2ccccc2c2cc(NC(=O)CSc3nnc(-c4ccc(OC)c(OC)c4)n3N)ccc21`, the AC50 is reported as 7.08 µM (active). In the case of `CC(=O)c1c(C(C)=O)c(C)n(NC(=O)c2ccccc2Cl)c1C`, the AC50 is reported as “inactive”. In the case of `CC(c1ccccc1C(O)c1ccccc1)N(C)C` (configuration not stated), the AC50 is reported as “inactive”. `O=C1C(SCCO)=C(SCCO)C(=O)c2ccccc21` was tested, and the AC50 was 0.631 µM (active). With `O=C(O)CCC(=O)N1CCN(c2ccccn2)CC1` the AC50 was “inactive”. With `O=C(O)Cc1c[nH]c2ccc(O)cc12` the AC50 was “inactive”. For `Nc1nc2c(ncn2[C@@H]2C=C[C@@H](CO)C2)c(=O)[nH]1`, the activity, negative = inhibition was -4.34% [at 11.4 µM] (inactive). With `COCCn1c(=O)c(-c2ccccc2)nc2cnc(Oc3ccc(OC)cc3)nc21` the AC50 was 1.26 µM (active). `CC(C)NC(=O)c1ccc(-c2cccc(C(F)(F)F)c2)o1` was tested, and the AC50 was 0.398 µM (active). In the case of `CN(C)c1ncnc2ccc(-c3ccoc3)cc12`, the AC50 is reported as 0.794 µM (active). `CN1CCCC2(CCN(C(=O)c3cnccn3)CC2)C1` was tested, and the AC50 was “inactive”. With `COC(=O)[C@@]1(Cc2ccccc2)[C@H]2c3cc(C(=O)N4CCCC4)n(Cc4ccc(C(F)(F)F)nc4)c3C[C@H]2CN1C(=O)c1ccccc1` the AC50 was “inactive”. For `CC1(C)CCC2=C(O1)c1ccccc1C(=O)C2=O`, the AC50 was 3.98 µM (active). `O=C(O)c1c[nH]c2cc(OCc3ccccc3)ccc2c1=O` was tested, and the activity, negative = inhibition was -19.1% [at 11.4 µM] (inactive). `CC(C)(C)NC(=O)Cn1cnc([N+](=O)[O-])n1` was tested, and the AC50 was “inactive”. `CC1CSc2nc3sc4c(c3c(=O)n21)CCCC4` (configuration not stated) was tested, and the AC50 was 3.55 µM (active). For `CCOC(=O)N1CCC(NC(=O)C2CCN(S(=O)(=O)N3CCCC3)CC2)CC1`, the AC50 was “inactive”. In the case of `COC(=O)C1=C(C)N=C2SC(C)C(=O)N2C1/C=C/c1ccccc1` (configuration not stated), the AC50 is reported as “inactive”. In the case of `C[C@H](N)C(=O)OC(C)(C)Cc1ccc(Cl)cc1`, the AC50 is reported as 0.631 µM (active). In the case of `N#CCCn1c(=O)c(-c2ccccc2)nc2cnc(Oc3cccc(Cl)c3)nc21`, the AC50 is reported as 2.51 µM (active). For `C#CCOCCCC(=O)O`, the activity, negative = inhibition was -1.25% [at 11.4 µM] (inactive). `CCS(=O)(=O)N1CCC(C(=O)NCc2ccco2)CC1` was tested, and the AC50 was “inactive”. With `Cn1c(CNS(=O)(=O)c2ccc(F)cc2)n[nH]c1=S` the AC50 was “inactive”. For `COC(=O)N1CCC2(CC1)CN(c1cccc(-c3ccccc3)c1)C2`, the AC50 was “inactive”. `CN(Cc1ccco1)c1ncnc2ccc(-c3ccccc3C#N)cc12` was tested, and the AC50 was 1 µM (active). With `CCc1nc(N2CCC3(CC2)OCCO3)c2nnn(Cc3ccccc3Cl)c2n1` the AC50 was 7.08 µM (active). For `N#C/C(=C\Nc1ccccn1)C(=O)C1CC1`, the AC50 was 1.26 µM (active). In the case of `Cc1[nH]nc(-c2ccc(O)cc2O)c1-c1ccc(Cl)cc1`, the AC50 is reported as 2.24 µM (active). For `CCOc1ccc(-n2c(SCC(=O)Nc3ccc(OC)cc3)nc3c(c2=O)SCC3)cc1`, the AC50 was “inactive”. For `CCOC(=O)CCN1C(=O)[C@H]2[C@H]3[C@H](O)[C@H](O)C/C(=N/OC[C@@H](O)COCc4ccco4)[C@H]3CC[C@@H]2C1=O`, the activity, negative = inhibition was -1.05% [at 11.4 µM] (inactive).
